# The list is not random: actives were taken first. Their share in the collection is about 11%.
# NPR1 antag: Natriuretic polypeptide receptor (hNpr1) antagonism - Primary qHTS; AID 1347048, 2019; Potency, µM (highest dose often 46.3 µM), without a hit: at the highest dose activity change, negative = inhibition, hits mostly inhibitors; HEK293 hNpr1 GloSensor cGMP, ANP-stimulated luminescence; actives 1.6% (n = 76,000); calls by dose curve; further: nearly all actives have a fitted effect of over 60% in size
# Target sequence (P16066 whole entry, looked up): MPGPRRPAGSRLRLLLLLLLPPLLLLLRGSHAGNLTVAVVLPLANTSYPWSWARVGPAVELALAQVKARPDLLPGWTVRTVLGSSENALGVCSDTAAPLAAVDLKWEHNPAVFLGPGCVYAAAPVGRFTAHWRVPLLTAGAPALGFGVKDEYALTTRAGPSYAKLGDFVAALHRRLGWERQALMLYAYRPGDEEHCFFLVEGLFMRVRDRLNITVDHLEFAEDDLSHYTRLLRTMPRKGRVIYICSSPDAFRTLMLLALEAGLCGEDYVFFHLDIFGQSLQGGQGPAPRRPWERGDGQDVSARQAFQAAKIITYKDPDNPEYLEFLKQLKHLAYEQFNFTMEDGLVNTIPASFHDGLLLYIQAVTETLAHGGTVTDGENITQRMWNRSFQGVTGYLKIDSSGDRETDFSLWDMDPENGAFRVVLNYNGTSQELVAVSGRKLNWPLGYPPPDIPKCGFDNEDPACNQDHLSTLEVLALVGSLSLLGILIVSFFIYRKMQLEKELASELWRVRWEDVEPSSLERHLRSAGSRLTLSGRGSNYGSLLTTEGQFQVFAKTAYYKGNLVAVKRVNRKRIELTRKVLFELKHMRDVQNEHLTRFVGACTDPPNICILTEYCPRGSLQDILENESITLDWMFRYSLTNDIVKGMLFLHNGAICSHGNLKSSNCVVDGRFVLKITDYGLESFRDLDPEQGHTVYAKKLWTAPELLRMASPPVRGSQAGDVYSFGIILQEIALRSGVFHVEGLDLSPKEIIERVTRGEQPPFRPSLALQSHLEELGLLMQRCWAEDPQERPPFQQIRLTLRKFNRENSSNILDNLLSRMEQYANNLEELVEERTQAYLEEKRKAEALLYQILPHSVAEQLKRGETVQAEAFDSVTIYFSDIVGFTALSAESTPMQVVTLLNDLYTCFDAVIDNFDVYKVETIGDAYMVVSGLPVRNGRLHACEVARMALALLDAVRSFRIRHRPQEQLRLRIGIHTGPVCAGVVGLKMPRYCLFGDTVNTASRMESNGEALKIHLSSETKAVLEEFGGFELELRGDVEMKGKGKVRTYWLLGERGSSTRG
#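 Compound pre-incubated 30 min at room temperature on GloSensor-loaded HEK293 cells stably carrying hNpr1 and the pGS-40F cGMP biosensor. Stimulation uses hNppA at 0.1 nM final; luminescence is taken at baseline and 20 min post-agonist.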
# 3T3 cytotox: Cytotoxic Profiling in NIH 3T3 Cell Line of Diverse Libraries Using Quantitative High-Throughput Screening; actives 4.3% (n = 94,000); NIH 3T3 viability, CellTiter-Glo ATP luminescence, 48-72 h; Potency, µM (doses to about 96.7 µM), for the others: at the top dose activity change, negative = cytotoxicity, hits mostly inhibitors; AID 1345082, 2018; further: nearly all actives have a fitted effect of over 55% in size
#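 Luminescent ATP readout (CellTiter-Glo, 10 min RT) after 48 or 72 hr compound exposure of NIH 3T3 cells seeded at 400 cells/well in 1536-well format; quantitative HTS.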
# HEK cytotox: Cytotoxic Profiling in HEK 293 Cell Line of Diverse Libraries Using Quantitative High-Throughput Screening. HEK 293 viability, ATP luminescence (CellTiter-Glo), 48-72 h. Potency, µM (titrated, usually from 115 µM), for inactives: top-dose activity change, negative = cytotoxicity, actives largely listed as inhibitors. actives 6.6% (n = 94,000). AID 1345083, 2018; further: nearly all actives have a fitted effect of over 60% in size
#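 250 HEK 293 cells/well; compound by pintool; incubated 48 or 72 hr at 37 degree Celsius; CellTiter-Glo added, 10 min RT, luminescence imaged.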
# Luciferase inh: Firefly luciferase inhibition profiling of diverse chemical library using quantitative high-throughput screening. Luciferin 4-monooxygenase (Photinus pyralis), P08659. purified P. pyralis luciferase, luminescence, biochemical. Potency, µM (highest dose often 115 µM), actives largely listed as inhibitors. actives 2.5% (n = 76,000). AID 1347043, 2019; further: nearly all actives have a fitted effect of over 65% in size
#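 Cell-free enzyme assay, 10nM P. pyralis luciferase, luciferin and ATP each at 10uM. Inhibition profiled over a 6-point titration, read as luminescence.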
# * marks the source's active call; other numbers are inactive results; i = inactive; u = inconclusive; x = not tested or not shown; [ ] = remark or other dose. Unless noted, the call rests on the fitted dose curve; in most records, active means well fitted curve in the direction sought with a large enough effect; inconclusive means small, poorly fitted or top-dose-only effect, or another doubt; inactive means no such curve, though single readings can be large; an effect the other way counts as inactive or inconclusive. On the % scale 0 is the no-effect control and ±100 the full control effect; potency means the concentration at half of the fitted maximal effect.
SMILES,NPR1 antag,3T3 cytotox,HEK cytotox,Luciferase inh
Cc1c(CNC(=O)c2ccc3nc(-c4ccc(F)cc4)cn3c2)cnn1C,-15%,-22%,u,45µM*
CC(=O)Nc1ccccc1-c1c(C)nn2c1N(C(=O)Cc1ccc(Cl)cc1)CCC2,-2%[70.6 µM],u,-5%[172 µM],i
COc1ccc(CN2CCC(CO)(CN3CCCC3)CC2)cc1OC,5%,u,-23%,i
CCCCC(=O)N1CCc2c(nc3cc(-c4ccccc4Cl)[nH]n3c2=O)C1,-6%,16µM*,u,i
Cc1noc(-c2cccs2)c1C(=O)NCCc1cccs1,0%,-27%,u,i
O=C(CC1CCCCC1)N1CCC2(CC1)CC(N(Cc1ccc(F)cc1)C1CC1)CCO2 (stereo not drawn),3%,u,50µM*,i
COC(=O)c1ccc2nc(C[C@@H]3C[C@@H](C(C)C)[C@H](CNCc4ccccc4O)C=C3C)[nH]c2c1,u,20µM*,22µM*,i
Cn1ncc2c(C(=O)Nc3cccc(C(F)(F)F)c3)cc(-c3ccc(C(F)(F)F)cc3)nc21,x,7.9µM*,11µM*,x
O=[S+]1([O-])NC2(CCN(Cc3ccc(Cl)cc3)C2)COc2ncccc21 (stereo not drawn),x,i,-5%,x
COCC(=O)N1CCCC1C(=O)N1CCCC1c1nc2ccncc2[nH]1 (stereo not drawn),x,-1%,i,x
CNC(=O)c1cc(C)nc2onc(C3CCCN3C(=O)COC)c12 (stereo not drawn),x,5%[138 µM],-3%[172 µM],x
COCCN(C)C(=O)C1(C)CN(Cc2ccccc2)Cc2ccc(NCC(C)C)nc21 (stereo not drawn),1%[70.6 µM],u,79µM*,i
COc1cccc(-c2cc(C(=O)N3CCC(c4ccccc4)CC3)c3cnn(C)c3n2)c1,x,u,35µM*,x
COc1ccc(-c2cc(-c3c(C)noc3C)cc3c2C(=O)N(C)C3)cn1,u,u,79µM*,i
O=C1CCN(CC(O)C(F)(F)F)c2cc3c(cc2CN1CC1CC1)OCO3 (stereo not drawn),x,u,-9%,x
CN(C)[S+](=O)([O-])c1ccc2c(c1)OCCN(Cc1ccccn1)C2,-1%[70.6 µM],-20%[138 µM],u,i
O=C1NC2(CCCN(Cc3cncs3)C2)COc2ccccc21 (stereo not drawn),-6%,22µM*,28µM*,i
Cc1noc(C)c1-c1cc2c(c(-c3ccc(CO)cc3)c1)C(=O)N(C)C2,4%[70.6 µM],79µM*,u,i
O=C(NCCCc1ccccc1)c1nc2sccn2c1-c1ccc(F)cc1,x,u,100µM*,x
Cc1nc2c(c(N(C)Cc3noc(C4CCCC4)n3)n1)CCNCC2,-2%,2%,2%,i
O=C(CCc1nc2ccccc2s1)NCC1Cn2cccc2CN1Cc1ccccc1 (stereo not drawn),-7%,u,u,i
O=C1Nc2ccccc2CC12CCCN2Cc1ccc(Cl)cc1 (stereo not drawn),x,-29%,u,x
O=C1NCCOCCCN(S(=O)(=O)c2ccc3c(c2)OCCO3)[C@H]2CCC[C@@H]12,-1%,-19%,0%,i
CN1CCC(NC(=O)C(C)(C)Oc2nn(CCOc3ccccc3)c3ccccc23)CC1,0%[70.6 µM],40µM*,89µM*,i
Cc1cc(C)c(CNC(=O)c2nc(-c3cccc(C(F)(F)F)c3)cc3[nH]ccc23)c(=O)[nH]1,-16%,u,40µM*,i
